High-throughput results (PubChem BioAssay)
PINK1 modulator: changes PINK1 expression; PINK1 immunofluorescence, high-content cytometry, 24 h; hit rate 0.2% among 410,000; Potency, µM (top dose mostly 76.6 µM), for the others: at the highest dose activation (PINK1 increase), most hits filed as activators; AID 624263; active = well fitted activation curve with a large enough effect; inconclusive = small, poorly fitted or top-dose-only effect; cell line not stated here; also: % of control where 0% means no effect; nearly all actives have a fitted effect of over 65% in size
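Cells are seeded, rested 12 hours, then given compound at five concentrations or DMSO for 24 hours. After fixation, blocking and antibody staining, PINK1 amount and mitochondrial localization are scored; CCCP serves as control.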
SW480 rereplic: DNA re-replication induction in SW480 cells | Potency, µM (top dose mostly 46.1 µM), for the others: at the highest dose re-replication activation, most hits filed as activators | hit rate 1.8% among 340,000 | SW480 DNA re-replication, Hoechst DNA content imaging, 48 h; also: % of control where 0% means no effect; nearly all actives have a fitted effect of over 55% in size
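SW480 cells exposed to compounds for 48 hr at 37 C, 5% CO2, then Hoechst-stained 40 min. Nuclear DNA content imaged by fluorescence scanning (405 nm excitation, 500-530 nm emission); re-replication scored as increased high-intensity nuclei.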
KB-3-1 tox: kills parental KB-3-1 adenocarcinoma cells; hit rate 1.4% among 400,000; AID 1347075; KB-3-1 viability, CellTiter-Glo ATP luminescence, 72 h; Potency, µM (titrated, usually from 46.1 µM), actives largely listed as cytotoxic; also: % is scaled to controls: 0 for no effect and ±100 for the full control effect; nearly all actives have a fitted effect of over 60% in size
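Here the drug-naive KB-3-1 line serves as comparator for MDR sub-line selectivity; cells received compound titrations, 72 h at 37 °C, then CellTiter-Glo readout.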
KB-V1 MDR tox: kills drug-selected multidrug resistant KB-V1 cells; KB-V1 MDR cells viability, CellTiter-Glo, 72 h; Potency, µM (top dose mostly 46.1 µM), actives largely listed as cytotoxic; hit rate 3.4% among 400,000; AID 1347076; also: % is scaled to controls: 0 for no effect and ±100 for the full control effect; nearly all actives have a fitted effect of over 60% in size
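qHTS viability screen in drug-selected KB-V1 MDR cells: 72 h compound treatment at 37 degrees C, ATP luminescence end point.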
MCF10A rerep: inducers of DNA re-replication in MCF 10A breast cells; MCF 10A DNA re-replication, Hoechst nuclear intensity, 48 h; Potency, µM (highest dose often 46.1 µM), without a hit: at the top dose activity, positive = re-replication, most hits filed as activators; hit rate 2.9% among 350,000; also: % of control where 0% means no effect; nearly all actives have a fitted effect of over 50% in size
The depositor's hits bear a star; i = inactive; ? = inconclusive; nt = no result shown; ! = a repeat was not active; [ ] = remark or other dose. Most compounds without a hit are left out; they make up all but 6.7% or so of the library. Unless noted, calls follow the shape of the dose curve; as a rule, active = well fitted curve in the direction sought with a large enough effect; inconclusive = small, poorly fitted or top-dose-only effect, or another doubt; inactive = no such curve, though single readings can be large; an effect the other way counts as inactive or inconclusive. Potency is read from the fitted curve at half-maximal effect.

SMILES	PINK1 modulator	SW480 rereplic	KB-3-1 tox	KB-V1 MDR tox	MCF10A rerep
CN1CCN(C2Cc3cc(F)ccc3Sc3ccc(Cl)cc32)CC1 (stereo not drawn)	-2%	?	i	i	21µM*
COc1cccc(-c2cc(C(F)(F)F)c(C#N)c(=O)[nH]2)c1	-1%	2%	i	i	18µM*
Nc1c(S(=O)(=O)c2cccs2)c2nc3ccccc3nc2n1/N=C/c1cccc(O)c1	6%	?	?	?	6.5µM*
CN(C)CCNC(=O)COc1cccc2c1OC(C)(C)C2	2%	14%	i	i	-7%
COc1ccc(-c2cc(C(F)(F)F)nc(N3CCN(C)CC3)n2)cc1OC	-1%	12%	?	16µM*	20%
CCNC(=O)N(CC)C[C@H]1N[C@@](C)(C(=O)OC)[C@H]2C(=O)N(Cc3ccccc3)C(=O)[C@@H]12	4%	0.23µM*	i	i	-5%
Cc1ccc2nc3n(c(=O)c2c1)-c1ncccc1C(=O)NC3Cc1ccccc1 (stereo not drawn)	0%	nt	i	i	nt
COc1ccc(NC(=O)C2CCCN(S(=O)(=O)c3cccnc3)C2)cc1OC (stereo not drawn)	0%	1%	i	i	4%
CCOc1cc(CNCc2ccccc2)ccc1OCC(=O)NC1CCCCC1	5%	?	nt	nt	26%
COc1cccc(CCNC(=O)c2c(O)nc3ccccn3c2=O)c1	1%	nt	?	?	nt
CCOc1ccc(-n2nc3cc(C)c(N)cc3n2)cc1	1%	16µM*	i	i	18µM*
CCc1cccc(CC)c1NC(=O)C1SC(=Nc2ccccc2C)C(c2nc3ccccc3s2)=C1N (stereo not drawn)	0%	8.2µM*	?	i	?
COc1ccc(Cc2nnc(SCC(=O)Nc3ccccc3C#N)o2)cc1	3%	3%	i	i	1%
O=c1c2ccccc2nc(SCc2cccc(F)c2)n1-c1cccc(S(=O)(=O)N2CCCC2)c1	4%	-46%	i	3.3µM*	1%
CCOC(=O)c1c(NC(=O)/C=C/C(=O)O)sc(C)c1-c1ccc(C)c(C)c1	-3%	13%	i	i	4.1µM*
Cc1cc(C)c(S(=O)(=O)N2CCCCC2CCNC(=O)C(=O)NCc2cccnc2)c(C)c1 (stereo not drawn)	4%	-6%	i	8.2µM*	5%
CCOC(=O)c1[nH]c2ccccc2c1NC(=O)c1ccc(S(=O)(=O)N2CCCCC2)cc1	5%	6%	i	i	23µM*
Cc1ccccc1N(C(=O)c1snc(C(N)=O)c1N)C(C)C(=O)NC1CCCCC1 (stereo not drawn)	1%	-6%	i	i	?
Cc1ccccc1NS(=O)(=O)c1ccc(C(=O)N2CCCCCCC2)cc1	3%	5%	i	?	?
O=C1NC(=O)C([N+](=O)[O-])=C(O)C1=O	-1%	nt	i	i	nt
Cc1ccc(OCC(=O)Nc2ccccc2Sc2ccccc2)c([N+](=O)[O-])n1	6%	2%	i	18µM*	-7%
Cn1c(CC(=O)Nc2ccccc2F)nnc1SCC(=O)Nc1ccccc1Br	-1%	-5%	i	i	-3%
CCN(CC)c1cc(C)c2cc(NC(=O)c3cc(OC)cc(OC)c3)ccc2n1	1%	nt	i	i	nt
CCCNC(=O)c1ccccc1NC(=O)COc1ccc(OC)cc1	4%	-4%	i	4.6µM*	0%
COc1cccc(Cn2c(=O)c(-c3cccs3)nc3cnc(N(C)C)nc32)c1	-1%	nt	nt	nt	nt
CN1CCN(c2ncc3nc(-c4ccccc4)c(=O)n(C)c3n2)CC1	-1%	nt	nt	nt	nt
CC(Oc1cc(-c2ccccc2)cc2ccccc12)C(=O)N1CCOCC1 (stereo not drawn)	-1%	6%	?	6.5µM*	16%
O=C(NCCC1CCCCN1S(=O)(=O)c1ccc(Cl)cc1)C(=O)NCc1ccncc1 (stereo not drawn)	-3%	3%	i	i	-39%
Cc1ncc2c(c1CNC(=O)c1cncs1)CCN(C(=O)c1ccc(C(C)(C)C)cc1)C2	-1%	nt	nt	nt	nt
CN(C)S(=O)(=O)c1ccc(-c2cn3ccccc3n2)cc1	0%[38.3 µM]	-2%	i	16µM*	4%
